Assay outcomes deposited in PubChem by National Center for Advancing Translational Sciences (NCATS).
NS1 inh – influenza NS1 inhibition; Potency, µM (top dose mostly 46.1 µM), inactives show at the top dose activity, positive = more growth; 270,000 compounds, 0.4% hits; AID 2326; note: actives are rising curves; nearly all actives have a fitted effect of over 50% in size
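Growth recovery, yeast-based: influenza A NS1 expressed in S. cerevisiae causes slow growth, and suppressors are detected by OD600. The parent strain without NS1 is used as positive control.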
Pf growth 48h – inhibits P. falciparum growth in the first generation, 48 h. P. falciparum luciferase growth in erythrocytes, 48 h. Potency, µM (highest dose often 28.7 µM), without a hit: at the highest dose activity change, negative = inhibition, actives largely listed as inhibitors. 310,000 compounds, 5.9% hits; active = well fitted inhibition curve with a large enough effect; inconclusive = small, poorly fitted or top-dose-only effect, or another doubt; inactive = no such curve, though single readings can be large or run the other way; note: % is set by controls: 0 for no effect and ±100 for the full control effect
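A one-generation exposure of luciferase-tagged malaria parasites in RPMI 1640/Albumax erythrocyte culture, 37 C and 5% CO2. Inhibition is inferred from decreased luminescence after adding detection reagent.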
RE007 growth inh – less growth of the S. pombe RE007 Vpr strain; S. pombe RE007 Vpr strain, BacTiter-Glo ATP luminescence, 24 h; Potency, µM (series often up to 92.2 µM), inactives show at the highest dose activity change, negative = less growth, hits mostly inhibitors; 360,000 compounds, 0.21% hits; AID 651644; active = well fitted falling curve with a large enough effect; inconclusive = small, poorly fitted or top-dose-only effect; inactive = no such curve, though single readings can be large or run the other way; note: % is set by controls: 0 for no effect and ±100 for the full control effect; nearly all actives have a fitted effect of over 50% in size
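Fission yeast strain RE007, carrying one chromosomally integrated HIV-1 vpr copy, was seeded at OD 0.01 in PMG+AL medium with 23 nL pinned compound. After 24 h at 30 °C and 99% humidity, viability was read by BacTiter-Glo luminescence.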
SARS PLP yeast – SARS-CoV PLP inhibition in yeast. S. cerevisiae expressing SARS-CoV PLpro, growth rescue. Potency, µM (series often up to 32.9 µM), inactives show top-dose activity, positive = growth rescue, actives largely listed as activators. 330,000 compounds, 0.19% hits. AID 485353; note: 0% is about no effect; nearly all actives have a fitted effect of over 55% in size
Pf growth 96h – inhibits malaria parasite growth, 96 h; 320,000 compounds, 6.9% hits; P. falciparum luciferase reporter growth, 96 h; AID 504834; Potency, µM (highest dose often 28.7 µM), inactives show at the highest dose activity change, negative = inhibition, most hits filed as inhibitors; active = well fitted inhibition curve with a large enough effect; inconclusive = small, poorly fitted or top-dose-only effect, or another doubt; inactive = no such curve, though single readings can be large or run the other way; note: % is set by controls: 0 for no effect and ±100 for the full control effect
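Erythrocytes infected with luciferase-expressing P. falciparum were dispensed at 2% hematocrit and 0.05% parasitemia (final), then incubated with compounds 96 hours at 37 C in 5% CO2. Luminescence after detection reagent addition reported growth.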
* = called active by the depositor; ? = inconclusive; / = no result shown; [ ] = remark or other dose. In the library only some 9.5% were active in any assay of this set; here they are far more common. Unless noted, calls come from the whole dose curve. Potency is the fitted concentration of half-maximal effect.

SMILES	NS1 inh	Pf growth 48h	RE007 growth inh	SARS PLP yeast	Pf growth 96h
COc1cc(C2c3c(-c4ccccc4O)n[nH]c3C(=O)N2Cc2ccco2)cc(OC)c1OC (stereo not drawn)	-2.2%	11.7µM*	1.8%	-1.5%	7.38µM*
COc1ccc(-c2[nH]ncc2/C=C(/C#N)C(=O)NC2CCCCC2)cc1	0.6%	/	-4.5%	2.3%	7.38µM*
Cc1ccc(S(=O)(=O)N[C@@H](Cc2ccccc2)C(=O)CCl)cc1	-38.2%	-13.8%	-12.5%	-65.1%	29.8%
CCOC(=O)c1nnsc1NC(=O)Nc1ccc(OC)cc1	/	4.15µM*	-18.0%	1.8%	27.5%
COc1ccc(C(=O)N/C(=C/c2cccs2)c2nc3ccccc3[nH]2)cc1OC	2.7%	-19.2%	1.4%	0.7%	4.65µM*
Fc1ccccc1NC(=S)N1CCOCC1	-1.2%	-3.0%	0.7%	-1.1%	45.9%
O=C(NC1CCCCC1)C(c1ccccc1)N(Cc1ccco1)C(=O)c1csnn1 (stereo not drawn)	10.1%	-18.7%	3.7%	2.0%	5.4%
CC(C)[C@H](NC(=O)OC(C)(C)C)c1cc(C(=O)N[C@@H](C)c2ccccc2)c(N)s1	/	/	-5.0%	/	/
Cc1sc(NC(=O)CN2C(=O)NC3(CCCC3)C2=O)nc1-c1ccc(F)cc1	/	-10.4%	12.8%	-0.6%	0.0%
CC(Oc1ccc(F)cc1)C(=O)Nc1ccccc1N1CCCCC1 (stereo not drawn)	-9.3%	?	17.9%	-4.3%	11.7µM*
COC(=O)Cn1c2c(c3cc(C)ccc31)CCCC2	-59.8%	-5.1%	?	-1.2%	30.1%
COc1ccc(CCC(=O)NCC23CC4CC(CC(C4)C2)C3)cc1	-11.6%	-9.9%	18.2%	-3.2%	-9.7%
CN(CC(=O)Nc1ccc(Cl)c(C(F)(F)F)c1)C(=O)c1ccc(N2CCOCC2)c([N+](=O)[O-])c1	/	-14.0%	12.5%	-10.6%	2.5%
CC(C)(C)OC(=O)N1CCC(C(=O)Nc2cccc(C(=O)NCc3ccccc3)c2)CC1	/	/	-10.9%	/	/
Cc1cc(C)n(-c2n[nH]c(C)c2[N+](=O)[O-])n1	0.7%	17.5%	181.9%	0.2%	32.2%
CN(C)N1C(N)=C(C#N)C(c2ccc(Cl)cc2)C2=C1CCCC2=O (stereo not drawn)	-1.0%	-6.3%	-0.7%	0.6%	0.738µM*
CN1CCc2c(sc3nc(NN)n(Cc4ccccc4)c(=O)c23)C1	9.0%	3.7µM*	-5.5%	1.5%	2.08µM*
COc1ccc(CNC(=O)O[C@H]2C[C@@H]3C(=O)N(c4ccccc4)C(=O)[C@@H]3[C@@H]3CN(S(=O)(=O)c4ccc(C)cc4)C[C@]23O)cc1OC	/	/	-4.6%	/	/
CCc1ccc(C(=O)Nc2cc(S(=O)(=O)N3CCOCC3)ccc2N2CCOCC2)cc1	/	/	-13.0%	1.2%	/
O=C(c1ccc([N+](=O)[O-])cc1)N(Cc1ccccc1)Cc1ccccc1	/	/	-4.5%	/	/
O=C(Nc1ccccc1C(=O)Nc1nnc(C(F)(F)F)s1)c1ccccc1Cl	1.1%	?	8.1%	-0.8%	4.65µM*
N#CC(c1ccc(O)cc1)N1CCN(C(C#N)c2ccc(O)cc2)CC1 (stereo not drawn)	/	/	-15.9%	/	/
O=C(N/N=C\c1ccc([N+](=O)[O-])s1)c1cncc(Br)c1	-40.6%	8.28µM*	3.9%	-42.1%	3.29µM*
C#CCOCCOCCOCCNc1nc(N2CCN(C(=O)CCCCCCCCCCNC(=O)[C@@H](CCSC)n3cc(CCO)nn3)CC2)nc(N2CCN(C(=O)CCCCCCCCCCNC(=O)[C@H]([C@@H](C)CC)n3cc(CCCCCN)nn3)CC2)n1	/	1.65µM*	7.0%	-3.8%	2.08µM*
COc1ccc(NC(C)=O)cc1S(=O)(=O)N1CC=C(c2ccccc2)CC1	/	/	-9.6%	1.2%	/
SMILES	NS1 inh	Pf growth 48h	RE007 growth inh	SARS PLP yeast	Pf growth 96h
O=C(NCc1ccccc1)c1cc(C2COCCN2S(=O)(=O)c2ccccc2)on1 (stereo not drawn)	/	/	-0.8%	/	/
CCn1cc(/C=C(\NC(=O)c2ccc(OC)c(OC)c2)C(=O)N2CCN(C)CC2)c2ccccc21	-2.6%	?	2.8%	-1.4%	10.4µM*
O=C(NCc1ccc2c(c1)OCO2)C1CCCCC1	0.9%	15.6%	0.8%	3.2%	?
Cc1ccc(S(=O)(=O)NC(C)c2ccccc2)cc1[N+](=O)[O-] (stereo not drawn)	3.1%	16.0%	-1.0%	3.2%	11.7µM*
COc1ccccc1CNC(=O)C1Cc2cc(S(=O)(=O)N3CCCC3)ccc2N1C(C)=O (stereo not drawn)	1.7%	?	3.2%	-1.3%	17.0%
Cc1cc(CNC(=O)CC2C(=O)NCCN2CC(c2ccccc2)c2ccccc2)on1 (stereo not drawn)	9.7%	1.5%	0.0%	0.7%	14.7µM*
COC(=O)c1sc(NC(=O)CN2CCN(c3cccc(Cl)c3)CC2)c(C(=O)OC)c1C	/	/	4.0%	/	/
CCOC(=O)CNC(=O)CSc1ncnc2c1cnn2-c1ccccc1	9.4%	13.4%	4.5%	1.7%	-3.2%
O=C(Cn1nc(Cc2ccncc2)c2ccccc2c1=O)N1CCc2ccccc2C1	-9.6%	1.4%	-1.3%	-1.7%	49.1%
CN1CCN(c2ncnc3c2ncn3[C@H]2CN(Cc3ccc(-c4ccccc4)cc3)C[C@@H](CO)O2)CC1	/	/	-11.1%	/	/
CCOC(=O)CSc1cc(=O)n(CC)c2ccccc12	-23.3%	9.1%	-10.9%	1.1%	10.4µM*
COc1cccc(/C=N/Nc2nc(Nc3ccccc3)nc(-n3nc(C)cc3C)n2)c1O	5.8%	/	1.6%	13.0%	?
CCOC(=O)C1CCN(C(=O)c2c(C)oc3c2C(=O)c2ccccc2C3=O)CC1	10.1%	0.415µM*	-10.1%	9.3%	0.294µM*
Cc1ccc(S(=O)(=O)/N=C(\CN2CCOCC2)N2CCCC2)cc1	6.8%	-11.3%	-14.3%	0.0%	/
O=C(Nc1ccc([N+](=O)[O-])cc1)N1CCCCC1	-2.9%	22.6%	-4.8%	-1.0%	8.28µM*
Cc1cc(C)c2cc(CN(CCO)C(=O)Nc3ccc(Cl)cc3)c(=O)[nH]c2c1	-54.8%	9.28µM*	-3.7%	-0.9%	?
CC1=C(C(=O)N(C(C)C)C(C)C)CC(CC(=O)NCc2ccco2)C(=O)N1Cc1ccccc1 (stereo not drawn)	/	/	5.3%	/	/
Cn1c(SCC(=O)Nc2nccs2)nnc1-c1ccc(S(=O)(=O)N2CCCC2)cc1	-5.0%	/	-7.8%	0.6%	6.57µM*
CN1CCN(S(=O)(=O)c2ccc(NC(=S)NC(=O)c3ccccc3)cc2)CC1	-5.4%	-27.6%	-7.8%	-6.0%	/
O=C(Nc1cc(S(=O)(=O)N2CCOCC2)ccc1N1CCCCC1)c1ccc(Cl)cc1	/	13.1µM*	-7.0%	-3.8%	8.28µM*
COc1ccc(NC(=O)N2CCCC(c3ccccc3)C2)cc1 (stereo not drawn)	-6.2%	-28.5%	21.4%	-2.9%	2.08µM*
S=c1[nH]nc(-c2cc(-c3ccccc3)n[nH]2)n1/N=C/C(Br)=C/c1ccccc1	-8.7%	5.22µM*	-11.6%	-5.9%	9.28µM*
